In PubChem BioAssay AID1159580 (chemical genetic matrix, 2015):
Out of some 5,500 compounds screened, about 2,000 (36%) were called active. Another 18% or so got no clear call; they are omitted. Cut-off read from the data, not from the text of the source: active = normalized growth mostly below about 0.91 (no sharp cut-off); inconclusive = no clear call, values can overlap the other calls; inactive = mostly above about 0.92. Some of the results follow.

Assay: chemical genetic growth profiling, strain panel (AID 1159580);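 note: tested at 20 µM; growth read once vehicle control cultures reached saturation at 30 °C; 1 = growth at the plate median or of vehicle wells; lower values mean less growth of the strain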
Conditions: growth OD

Measured: normalized growth

C[N+]1(C)C[C@H](O)[C@H](C(=O)[O-])C1
inactive: S. cerevisiae deletion strains, locus YJR043C, strain POL32, active compounds read low 0.995 | S. cerevisiae deletion strains, locus YJR075W, strain HOC1, active compounds read low 0.994 | S. cerevisiae deletion strains, locus YKL009W, strain mrt4, active compounds read low 0.991 | S. cerevisiae deletion strains, locus YKL068W, active compounds read low 0.996 | S. cerevisiae deletion strains, locus YKL085W, strain MDH1 (second series), active compounds read low 0.988 | S. cerevisiae deletion strains, locus YKL085W, strain MDH1, active compounds read low 0.988 | S. cerevisiae deletion strains, locus YKL160W, strain elf1, active compounds read low 0.993 | S. cerevisiae deletion strains, locus YKL190W, strain CNB1, active compounds read low 1.01 | S. cerevisiae deletion strains, locus YKR001C, strain vps1, active compounds read low 0.995 | S. cerevisiae deletion strains, locus YKR026C, strain gcn3, active compounds read low 1.01 | S. cerevisiae deletion strains, locus YKR091W, strain srl3, active compounds read low 1.01 | S. cerevisiae deletion strains, locus YLL001W, strain dnm1, active compounds read low 1 | S. cerevisiae deletion strains, locus YLL026W, active compounds read low 1.02 | S. cerevisiae deletion strains, locus YLL041C, strain sdh2, active compounds read low 1.01 | S. cerevisiae deletion strains, locus YLR027C, strain aat2, active compounds read low 1.01 | S. cerevisiae deletion strains, locus YLR039C, strain RIC1, active compounds read low 1.02 | S. cerevisiae deletion strains, locus YLR058C, strain SHM2, active compounds read low 1.01 | S. cerevisiae deletion strains, locus YLR102C, strain apc9, active compounds read low 0.995 | S. cerevisiae deletion strains, locus YLR221C, strain rsa3, active compounds read low 0.997 | S. cerevisiae deletion strains, locus YLR258W, strain gsy2, active compounds read low 1.03 | S. cerevisiae deletion strains, locus YLR262C, strain YPT6 (second series), active compounds read low 1.02 | S. cerevisiae deletion strains, locus YLR262C, strain YPT6, active compounds read low 1.01 | S. cerevisiae deletion strains, locus YLR268W, strain sec22, active compounds read low 0.991 | S. cerevisiae deletion strains, locus YLR320W, strain mms22, active compounds read low 1.03 | S. cerevisiae deletion strains, locus YLR330W, strain CHS5, active compounds read low 1 | S. cerevisiae deletion strains, locus YLR342W, strain FKS1 (second series), active compounds read low 1.02 | S. cerevisiae deletion strains, locus YLR342W, strain FKS1, active compounds read low 1.01 | S. cerevisiae deletion strains, locus YLR357W, strain rsc2, active compounds read low 1.02 | S. cerevisiae deletion strains, locus YLR370C, strain arc18, active compounds read low 1.02 | S. cerevisiae deletion strains, locus YLR371W, strain rom2, active compounds read low 0.996 | S. cerevisiae deletion strains, locus YLR384C, strain iki3, active compounds read low 1.02 | S. cerevisiae deletion strains, locus YLR418C, strain cdc73, active compounds read low 1.01 | S. cerevisiae deletion strains, locus YML016C, strain PPZ1, active compounds read low 1.01 | S. cerevisiae deletion strains, locus YML032C, strain rad52, active compounds read low 0.991 | S. cerevisiae deletion strains, locus YML120C, strain ndi1, active compounds read low 0.991 | S. cerevisiae deletion strains, locus YML124C, strain tub3, active compounds read low 0.997 | S. cerevisiae deletion strains, locus YMR058W, strain fet3, active compounds read low 1.01 | S. cerevisiae deletion strains, locus YMR078C, strain ctf18, active compounds read low 1.01 | S. cerevisiae deletion strains, locus YMR125W, strain sto1, active compounds read low 1.02 | S. cerevisiae deletion strains, locus YMR129W, active compounds read low 1.01 | S. cerevisiae deletion strains, locus YMR205C, strain PFK2, active compounds read low 1.04 | S. cerevisiae deletion strains, locus YMR223W, strain ubp8, active compounds read low 0.989 | S. cerevisiae deletion strains, locus YMR231W, strain pep5, active compounds read low 1.01 | S. cerevisiae deletion strains, locus YMR263W, strain SAP30, active compounds read low 1.02 | S. cerevisiae deletion strains, locus YMR307W, strain GAS1, active compounds read low 1.07 | S. cerevisiae deletion strains, locus YNL067W, strain RPL9B, active compounds read low 1.01 | S. cerevisiae deletion strains, locus YNL071W, strain lat1, active compounds read low 1.02 | S. cerevisiae deletion strains, locus YNL128W, strain TEP1, active compounds read low 1.01 | S. cerevisiae deletion strains, locus YNL153C, strain GIM3, active compounds read low 1.01 | S. cerevisiae deletion strains, locus YNL209W, strain ssb2, active compounds read low 1.01 | S. cerevisiae deletion strains, locus YNL233W, strain BNI4, active compounds read low 1.01 | S. cerevisiae deletion strains, locus YNL248C, strain rpa49, active compounds read low 0.98 | S. cerevisiae deletion strains, locus YNL250W, strain rad50, active compounds read low 0.992 | S. cerevisiae deletion strains, locus YNL271C, strain bni1, active compounds read low 0.995 | S. cerevisiae deletion strains, locus YNL298W, strain CLA4, active compounds read low 1 | S. cerevisiae deletion strains, locus YNL307C, strain MCK1, active compounds read low 1.01 | S. cerevisiae deletion strains, locus YNL322C, strain KRE1 (second series), active compounds read low 1.02 | S. cerevisiae deletion strains, locus YNL322C, strain KRE1, active compounds read low 1.01 | S. cerevisiae deletion strains, locus YNR049C, strain mso1, active compounds read low 1.01 | S. cerevisiae deletion strains, locus YNR052C, strain pop2, active compounds read low 1 | S. cerevisiae deletion strains, locus YOL006C, strain TOP1, active compounds read low 1.06 | S. cerevisiae deletion strains, locus YOL012C, strain htz1 0.813 | S. cerevisiae deletion strains, locus YOL147C, strain pex11, active compounds read low 1 | S. cerevisiae deletion strains, locus YOR001W, strain rrp6, active compounds read low 0.989 | S. cerevisiae deletion strains, locus YOR061W, strain CKA2, active compounds read low 1 | S. cerevisiae deletion strains, locus YOR069W, strain VPS5, active compounds read low 1 | S. cerevisiae deletion strains, locus YOR070C, strain gyp1, active compounds read low 1.01 | S. cerevisiae deletion strains, locus YOR080W, strain dia2, active compounds read low 1.01 | S. cerevisiae deletion strains, locus YOR083W, strain WHI5, active compounds read low 0.979 | S. cerevisiae deletion strains, locus YOR106W, strain vam3, active compounds read low 0.996 | S. cerevisiae deletion strains, locus YOR136W, strain idh2, active compounds read low 0.996 | S. cerevisiae deletion strains, locus YOR144C, strain elg1, active compounds read low 0.996 | S. cerevisiae deletion strains, locus YOR184W, strain ser1, active compounds read low 1.01 | S. cerevisiae deletion strains, locus YOR265W, strain rbl2, active compounds read low 1.01 | S. cerevisiae deletion strains, locus YOR270C, strain vph1, active compounds read low 1.02 | S. cerevisiae deletion strains, locus YOR290C, strain snf2, active compounds read low 1 | S. cerevisiae deletion strains, locus YOR316C, strain cot1, active compounds read low 0.995 | S. cerevisiae deletion strains, locus YPL051W, strain arl3, active compounds read low 1.02 | S. cerevisiae deletion strains, locus YPL055C, strain LGE1, active compounds read low 1.03 | S. cerevisiae deletion strains, locus YPL078C, strain atp4, active compounds read low 1 | S. cerevisiae deletion strains, locus YPL106C, strain sse1, active compounds read low 1.04 | S. cerevisiae deletion strains, locus YPL240C, strain hsp82, active compounds read low 1.02 | S. cerevisiae deletion strains, locus YPL241C, strain CIN2, active compounds read low 1.01 | S. cerevisiae deletion strains, locus YPR119W, strain clb2, active compounds read low 1 | S. cerevisiae deletion strains, locus YPR141C, strain kar3, active compounds read low 1 | S. cerevisiae deletion strains, locus YPR163C, strain tif3, active compounds read low 0.996 | S. cerevisiae deletion strains, locus YPR167C, strain met16, active compounds read low 0.995 | S. cerevisiae deletion strains, strain wtn01, active compounds read low 0.988 | S. cerevisiae strains, strain wild type, active compounds read low 1
